# From the supplement of paper PMC9694430
# Assays:
# Experiment in all cases: thermal shift delta Tm vs DMSO control; higher = stronger stabilization (binding)
# Details in all cases: 12.5 µM; protein concentration 2 µM
# LOC_OS01G01410-cb001 = test system: LOC_OS01G01410-cb001
# Procedure, shortened: (§1)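 Rice kinase domain constructs were expressed in E. coli, purified, and tested by differential scanning fluorimetry with compound added in DMSO. Each well of a 96-well plate held 19.5 μl of 2 μM kinase in 100 mM potassium phosphate pH 7.5, 150 mM NaCl, 10% glycerol and 5 × SYPRO Orange, and fluorescence was read from 25°C to 95°C at 0.05°C/s. The melting temperature shift is the mean of triplicates, taken against protein with DMSO alone after Boltzmann fitting.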
# LOC_OS01G02750-cb003 = test system: LOC_OS01G02750-cb003
# Procedure, shortened: as §1
# LOC_OS01G10900-cb004 = test system: LOC_OS01G10900-cb004
# Procedure, shortened: as §1
# LOC_OS01G13800-cb001 = test system: LOC_OS01G13800-cb001
# Procedure, shortened: as §1
# LOC_OS01G14860-cb001 = test system: LOC_OS01G14860-cb001
# Procedure, shortened: as §1
# LOC_OS01G21960-cb002 = test system: LOC_OS01G21960-cb002
# Procedure, shortened: as §1
# LOC_OS01G39600-cb002 = test system: LOC_OS01G39600-cb002
# Procedure, shortened: as §1
# LOC_OS01G48390-cb002 = test system: LOC_OS01G48390-cb002
# Procedure, shortened: as §1
# LOC_OS01G51400-cb002 = test system: LOC_OS01G51400-cb002
# Procedure, shortened: as §1
# LOC_OS01G52050-cb004 = test system: T1, LOC_OS01G52050-cb004
# T1 sequence (whole entry): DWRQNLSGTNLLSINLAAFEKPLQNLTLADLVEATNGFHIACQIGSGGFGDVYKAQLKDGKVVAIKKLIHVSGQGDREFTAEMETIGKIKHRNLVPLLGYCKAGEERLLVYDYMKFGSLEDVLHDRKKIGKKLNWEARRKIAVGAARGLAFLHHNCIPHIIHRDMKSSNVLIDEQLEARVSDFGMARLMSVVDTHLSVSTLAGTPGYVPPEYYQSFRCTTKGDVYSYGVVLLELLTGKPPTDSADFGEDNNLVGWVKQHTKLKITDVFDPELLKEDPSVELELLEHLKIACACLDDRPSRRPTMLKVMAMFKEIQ
# Procedure, shortened: as §1
# LOC_OS01G57100-cb003 = test system: LOC_OS01G57100-cb003
# Procedure, shortened: as §1
# LOC_OS01G60330-cb001 = test system: LOC_OS01G60330-cb001
# Procedure, shortened: as §1
# LOC_OS01G60700-cb002 = test system: LOC_OS01G60700-cb002
# Procedure, shortened: as §1
# LOC_OS01G63280-cb003 = test system: LOC_OS01G63280-cb003
# Procedure, shortened: as §1
# LOC_OS01G67340-cb003 = test system: LOC_OS01G67340-cb003
# Procedure, shortened: as §1
# LOC_OS01G70970-cb002 = test system: LOC_OS01G70970-cb002
# Procedure, shortened: as §1
# LOC_OS02G07810-cb001 = test system: LOC_OS02G07810-cb001
# Procedure, shortened: as §1
# LOC_OS02G08530-cb003 = test system: LOC_OS02G08530-cb003
# Procedure, shortened: as §1
# LOC_OS02G14120-cb001 = test system: LOC_OS02G14120-cb001
# Procedure, shortened: as §1
# LOC_OS02G17970-cb001 = test system: LOC_OS02G17970-cb001
# Procedure, shortened: as §1
SMILES,thermal shift delta Tm (LOC_OS01G01410-cb001) [°C],thermal shift delta Tm (LOC_OS01G02750-cb003) [°C],thermal shift delta Tm (LOC_OS01G10900-cb004) [°C],thermal shift delta Tm (LOC_OS01G13800-cb001) [°C],thermal shift delta Tm (LOC_OS01G14860-cb001) [°C],thermal shift delta Tm (LOC_OS01G21960-cb002) [°C],thermal shift delta Tm (LOC_OS01G39600-cb002) [°C],thermal shift delta Tm (LOC_OS01G48390-cb002) [°C],thermal shift delta Tm (LOC_OS01G51400-cb002) [°C],thermal shift delta Tm (LOC_OS01G52050-cb004) [°C],thermal shift delta Tm (LOC_OS01G57100-cb003) [°C],thermal shift delta Tm (LOC_OS01G60330-cb001) [°C],thermal shift delta Tm (LOC_OS01G60700-cb002) [°C],thermal shift delta Tm (LOC_OS01G63280-cb003) [°C],thermal shift delta Tm (LOC_OS01G67340-cb003) [°C],thermal shift delta Tm (LOC_OS01G70970-cb002) [°C],thermal shift delta Tm (LOC_OS02G07810-cb001) [°C],thermal shift delta Tm (LOC_OS02G08530-cb003) [°C],thermal shift delta Tm (LOC_OS02G14120-cb001) [°C],thermal shift delta Tm (LOC_OS02G17970-cb001) [°C]
Cc1cc(Nc2ncc(Cl)c(Nc3ccccc3S(=O)(=O)C(C)C)n2)c(OC(C)C)cc1C1CCNCC1 [Ceritinib (LDK378)],0.47,1.1,0.21,-0.57,0.83,0.34,2.1,0.85,0.35,0.22,1.94,0.68,1.4,0.34,0.19,0.94,0.36,5.56,1.28,0.2
COc1ccc(CC(=O)Nc2nc3c(s2)CCc2ccccc2-3)cc1OC,0.68,1.06,0.85,0.28,0.9,0.69,0.43,1.55,-0.32,2.89,2.6,0.9,0.11,0.2,1.18,0.74,-0.24,0.98,2.82,0.81
Cn1nccc1Nc1nccc(-c2ccn([C@H](CO)c3ccc(Cl)c(F)c3)c(=O)c2)n1,0.99,1.21,0.24,-0.2,5,0.94,0.18,0.6,0.59,0.85,1.99,-0.22,0.52,0,0.09,0.22,-0.02,0.98,0.71,-0.12
C=CC(=O)Nc1cccc(Nc2nc(Nc3ccc(NC4CN(CCF)C4)cc3OC)ncc2C(F)(F)F)c1,0.5,-0.47,0.12,-0.76,0.1,0.07,1.11,2.29,0.35,0.31,0.4,0.07,0.83,0.2,-0.31,0.87,0.93,3.91,1.12,0.41
O=C(O)CCC(=O)Nc1ccc(Br)cn1 [Bikinin],0.12,0.77,-0.24,0.21,1.54,0.85,-0.26,0.5,0.37,0.34,3.66,0.91,0.53,0.52,0.6,0.23,0.66,0.69,0.3,0.9
Cc1nc2ccc(-n3ncc(C(=O)c4cc5ccccc5[nH]4)c3N)cc2[nH]1,0.79,1.12,0.9,0,0.41,-0.17,0.82,1.08,0.05,1.9,-0.72,2.34,-0.42,1.52,2.11,0.1,0.91,1.17,0.03,1.37
